Results on 99 compounds are retold here after PubChem BioAssay AID2315 (National Center for Advancing Translational Sciences (NCATS), 2010).

Hit rate of the full screen: of about 290,000 compounds, about 27,000 (9.3%) were called active. No stated cut-off is given here; in the data, active means inhibition mostly above about 28% (no sharp cut-off); inactive means mostly below about 43%. The sample as a whole holds a higher share of actives than the screen did.

This test can be described thus: A qHTS for Small Molecule Inhibitors of Shiga Toxin. Further: 0% is about no effect. The conditions noted are these: Vero cells, Shiga toxin protein synthesis inhibition reporter; at 38.7 µM, hits give high values. In general terms: In qHTS, concentration-response curves come from the screen itself.
`COc1ccc(NC(=O)CN2C(=O)COc3ccc(S(=O)(=O)N4CCOCC4)cc32)cc1`: the inhibition is -3.8% (inactive).

On to `COc1ccc(C(=O)Nc2ccccc2C(=O)N/N=C/c2ccccc2OC)cc1`, for which the inhibition was 89.2% (active). Consider `CC(=O)Nc1ccc(S(=O)(=O)NC2(C(F)(F)F)C(=O)Nc3c2c(=O)[nH]c(=O)n3Cc2ccccc2)cc1` (centres undefined), for which the inhibition is -2.93% (inactive). In the case of `O=C(Cc1ccccc1)Nc1cccc(NC(=O)c2ccccc2)c1`, the inhibition is -14.6% (inactive). With `CN(C)c1nc(-c2cccnc2)nc(-c2ccc(Cl)cc2)c1C#N` the figure was -6.6% (inactive). As to `Cc1ccc(N(Cc2cc(=O)[nH]c3ccccc23)C(=O)CCl)cc1`, the inhibition was -5.41% (inactive).

In the case of `C=CCNC(=S)N/N=C/c1ccc(OCc2ccccc2)cc1`, the inhibition is -15.4% (inactive). As to `O=C(Cc1ccccn1)c1ccc(O)cc1O`, the inhibition is -4.76% (inactive).

For the compound `Cc1cc(C)cc(N(CC(=O)NC2CCCC2)C(=O)CCC(=O)Nc2nccs2)c1`, the inhibition is 20.2% (inactive). With `Cc1cc(Cl)nc(NC(=O)Nc2cccc(Cl)c2)n1`, the inhibition was 61.3% (inactive). As to `Cc1ccc(NS(=O)(=O)c2ccc(C(C)(C)C)cc2)cn1`, the inhibition is 1.36% (inactive).

Consider `COc1ccc(CC(=O)Nc2cc(S(=O)(=O)N3CCCCC3)ccc2N2CCN(C)CC2)cc1`, for which the inhibition was 2.85% (inactive). With `CCOc1ccc(C(=O)Nc2c3c(nn2-c2ccccc2)CS(=O)(=O)C3)cc1` the figure was -5.21% (inactive). For `O=C(NCC1CCCO1)c1ccc2ccccc2n1` (centres undefined), the inhibition is 69.8% (active).

For the compound `CCCCNC(=O)CN1C(=O)NC(Cc2ccccc2)(Cc2ccccc2)C1=O`, the inhibition was 2.69% (inactive).

As to `Cc1onc(-c2ccccc2Cl)c1C(=O)NCCn1ccc2ccccc21`, the inhibition was -2.64% (inactive). As to `COc1ccc(OC(C)C(=O)NCCc2nc3ccccc3[nH]2)cc1` (centres undefined), the inhibition was -1.88% (inactive). For `CCOc1cc(/C=N/NC(=O)c2cc(-c3ccccc3)nc3ccccc23)ccc1O` the value was 46.8% (active). With `Cc1nc(SCC(=O)NC2CCCC2)[nH]c(=O)c1C` the figure was -3% (inactive); with `Cc1ccc2cc(/C=N/NC(=O)[C@@H]3CCCN3)c(Cl)nc2c1`, 54.3% (active); with `CCN(CC)S(=O)(=O)c1ccc2nc(COC(=O)c3n[nH]c4ccccc34)[nH]c2c1`, -12.2% (inactive).

In the case of `COc1cccc(N2C(=O)CN(Cc3ccccc3)C2=S)c1`, the inhibition was 24.3% (inactive). Take `CCOC(=O)N1CCN(Cc2nc(N)nc(Nc3ccc(C)cc3)n2)CC1`: the inhibition was 16.1% (inactive). For `O=C(CN1CCCC1)Nc1sc2c(c1C(=O)Nc1ccccc1)CCCC2` the value was -10.4% (inactive); for `Cc1ccc(NC(=O)c2ccn(C(=O)Nc3ccccc3)n2)c(C)c1`, 92.2% (active). Consider `COc1ccccc1C(=O)NCc1nnc(SC(C)C(=O)Nc2nccs2)n1C` (centres undefined), for which the inhibition was 10.7% (inactive). As for `Cc1ccc(S(=O)(=O)N2CCN(C(=O)CSc3cc(C)ccc3C)CC2)c(C)c1`, the inhibition is -13% (inactive). Take `COc1ccc(CCOC(=O)CNC(=O)c2ccc(Cl)cc2Cl)cc1`: the inhibition was 7.31% (inactive). As for `Cc1nnc(SCc2nc3ccccc3nc2C)s1`, the inhibition was -8.09% (inactive). With `Cn1cc([N+](=O)[O-])c(C(=O)Nc2ccc3c(c2)OCCO3)n1` the figure was 53.6% (active); with `CCCCC1(C(=O)OCC)NC(c2ccc(O)cc2)C2C(=O)N(c3ccccc3)C(=O)C21` (centres undefined), -10.2% (inactive); with `CCOc1ccc(N(CC(=O)NCCOc2ccccc2OC)S(=O)(=O)c2ccccc2)cc1`, 21.1% (inactive). For `O=C(NC1CCCCC1)C1CCC(CNS(=O)(=O)c2ccccc2)CC1` (centres undefined) the value was 2.14% (inactive); for `COc1ccc(Nc2ncnc3ccc(OC)cc23)cc1`, -8.31% (inactive). For `Cc1nc(NC(=O)C2CCCCC2)sc1C` the value was 61.6% (active); for `COC(=O)c1cc(Cl)c(NC(=O)c2ccco2)cc1OC`, 29.6% (inactive); for `COc1ccc(/C=C(/CC(=O)Nc2ccc(C)cc2)c2nc3ccccc3s2)cc1`, 19.4% (inactive). Regarding `COC(=O)C1CCN(C(=O)c2ccc3oc(Cc4ccc(Cl)cc4)nc3c2)CC1`, the inhibition was -23.6% (inactive). For `O=C(CSc1nc(Nc2ccccc2)nc(N2CCOCC2)n1)Nc1cc(Cl)ccc1O` the value was -4.02% (inactive); for `CCOC(=O)C1=C(c2ccccc2)NC(=S)NC1c1ccc(Cl)cc1` (centres undefined), -13.4% (inactive). With `COC(=O)/C(C#N)=C/c1occc1C` the figure was -2.66% (inactive); with `C=CCc1cccc(/C=N/NC(=O)COc2ccc(-n3cnnn3)cc2)c1O`, 19.1% (inactive).

For `COc1cc(NC(=O)CCS(=O)(=O)c2ccc3c(c2)oc(=O)n3C)cc(OC)c1`, the inhibition is 15.8% (inactive).

On to `O=C(N/C(=C\c1ccc([N+](=O)[O-])cc1)C(=O)N1CCCCC1)c1ccco1`, for which the inhibition was -18.7% (inactive). With `O=C(COC(=O)c1ccc2c(c1)OCCO2)NCc1ccccc1` the figure was 19.3% (inactive). With `N#Cc1nc(Cc2cccc3ccccc23)oc1NCc1ccc2c(c1)OCO2` the figure was 12.3% (inactive); with `O=C(Cc1c(O)c2ccccc2[nH]c1=O)NCc1ccccc1`, -13.9% (inactive); with `COc1ccc(-c2cc(=O)oc3cc(OCC(=O)N[C@@H](Cc4c[nH]c5ccccc45)C(=O)O)ccc23)cc1`, 1.78% (inactive). With `COc1cccc(CNC(=O)C2CCCN(S(=O)(=O)N3CC(C)CC(C)C3)C2)c1` (centres undefined) the figure was -1.73% (inactive). In the case of `Cn1c(C(=O)N2CCCC(C(=O)NCc3ccccc3)C2)cc2sccc21` (centres undefined), the inhibition is 18.4% (inactive). Consider `Cc1cc(Cl)c2oc(C(=O)NC(C)c3ccncn3)c(C)c2c1` (centres undefined), for which the inhibition was 14.6% (inactive). With `Fc1ccc(/C=N/Nc2nc(-c3cccnc3)nc3ccccc23)cc1` the figure was 47.7% (active); with `CC(=O)c1ccc2c(c1)OCCOCCOc1ccc(C(C)=O)cc1OCCOCCO2`, -5.3% (inactive).

As for `Cc1ccc(C(=O)Nc2ccc3c(c2)OCO3)cc1S(=O)(=O)N1CCCCC1`, the inhibition is 43.9% (inactive). For `CN(Cc1ccccc1)C(=O)c1cccc(C(=O)N(C)Cc2ccccc2)c1` the value was -2.11% (inactive); for `COc1ccc2cc(-c3[nH]ncc3CNCCn3nc(C)cc3C)ccc2c1`, 67.7% (active). For `COc1ccc(C(=O)NCCCN2CCOCC2)cc1Br` the value was -13.5% (inactive); for `NC(=O)c1ccc(Nc2ccc3nonc3c2[N+](=O)[O-])cc1`, -16.8% (inactive). For `COc1ccc(NC(=O)CCNC(=O)Cn2cnc3sc4c(c3c2=O)CCCC4)cc1OC` the value was 7.2% (inactive); for `Cc1c(C(=O)N2CCCc3ccccc32)oc2ccccc12`, 33.8% (inactive). In the case of `Cc1ccc(C(=O)CSc2nc3ccccc3c(=O)n2N)o1`, the inhibition is 77.2% (inactive). For `O=C(N/N=C\c1ccc(-c2ccc(Cl)c(Cl)c2)o1)C(=O)N1CCCC1`, the inhibition is -9.82% (inactive). For `COc1cccc(/C(C)=N/Nc2ncc(Cl)cc2Cl)c1` the value was 38.2% (active); for `Nc1ccccc1C(=O)NC1CCCCNC1=O` (centres undefined), 2.5% (inactive). Regarding `O=C(Cc1c(F)cccc1Cl)N1CCN(C(=O)c2ccco2)CC1`, the inhibition was -5.75% (inactive). For `CC(C)CC(=O)NC(=S)NCc1ccccc1` the value was -1.98% (inactive); for `CCC1(CC)NC(=O)N(Cc2nc3ccccc3s2)C1=O`, 26.9% (active); for `Cc1cc(C(F)(F)F)n2ncc(-c3ccccc3)c2n1`, -2.7% (inactive). For `N/C(=N\OC(=O)N1c2ccccc2Sc2ccccc21)c1ccc(Br)cc1` the value was -3.87% (inactive); for `COc1nc(NCc2ccc(Cl)cc2)nc(OC)n1`, 45.3% (inactive); for `Cc1ccc(SCC(CC(C)C)N2CCN(CCc3ccccc3)CCC2=O)cc1` (centres undefined), 64.5% (active). Turning to `Cc1ccc(NC(=S)NC(=O)/C=C/c2ccc(Cl)cc2)cc1`, the inhibition is 13% (inactive). Take `O=C(Nc1ccccc1)/C(=C/c1ccc([N+](=O)[O-])cc1)NC(=O)c1ccccc1`: the inhibition is 0.876% (inactive). In the case of `COc1cccc(N(CC(=O)NC2CCCCCC2)S(=O)(=O)c2ccccc2)c1`, the inhibition is -29.3% (inactive).

Regarding `CN(C(=O)c1ccccn1)c1nnc(-c2ccccn2)s1`, the inhibition was 115% (active). As for `CC(C)c1nc(-c2ccccn2)no1`, the inhibition was 46.2% (active). Consider `COc1ccc(C(=O)CN(C(=O)c2ccc(Cl)cc2)N2C(=O)c3ccccc3C2=O)cc1`, for which the inhibition is -9% (inactive). With `Nc1ccc(SCCN2C(=O)c3ccccc3C2=O)cc1` the figure was 85% (active); with `Cc1ccc(C(=O)CCC(=O)N(C)CC(=O)Nc2c(Cl)cccc2Cl)cc1`, 12.9% (inactive); with `COc1ccc(NC(=O)c2ccco2)cc1NC(=O)c1ccc(C#N)cc1F`, -2.14% (inactive). With `Cn1cccc1/C=N/NC(=O)c1ccc(OC(F)(F)C(F)F)cc1`, the inhibition was 33.1% (active).

With `CCc1nnc(NC(=O)c2sc3nc(C)cc(COC)c3c2N)s1`, the inhibition was 53.1% (inactive). With `COc1ccc(NC(=O)N2CCCC2C(=O)NCc2ccccc2Cl)cc1` (centres undefined) the figure was -3.06% (inactive). With `Cn1nnc(NC(=S)NC(=O)c2ccccc2)n1` the figure was 64.6% (active). With `COc1ccc(C2=NS(=O)(=O)N(C)C(C(=O)N3CCCCC3)=C2)cc1` the figure was -2.94% (inactive); with `COC(=O)c1sc(NC(=O)c2csc3c2CCCC3)nc1C`, 76.1% (active); with `CCc1nn(CCCC(=O)NC(C)c2ccccc2)c(=O)c2cc3occc3n12` (centres undefined), 11.1% (inactive). On to `Cc1cccc(N2C(=O)SC(SC(=Nc3ccccc3)Nc3ccccc3)C2=O)c1` (centres undefined), for which the inhibition is 83.9% (active). For `COc1ccc(C(=O)CCC(=O)Nc2ccc(Cl)cc2)cc1` the value was -6.22% (inactive).

With `CCCCCn1c(=O)[nH]c2cc(C(=O)NCCCN3CCCCC3C)ccc2c1=O` (centres undefined), the inhibition was -23.9% (inactive). As for `CC(OC(=O)CN1C(=O)COc2ccccc21)C(=O)NCc1ccc(F)cc1` (centres undefined), the inhibition is -12.1% (inactive). Take `O=C(O)c1ccc(/C=C2\SC(=S)N(NC(=O)c3ccc(Br)cc3)C2=O)cc1`: the inhibition is -9.68% (inactive). `O=C(Nc1nnc(-c2ccc(Cl)cc2)o1)c1ccccc1Br`: the inhibition was 16.2% (inactive).

With `CN(Cc1ccccc1)C(=O)c1ccc(NC2=NC3CS(=O)(=O)CC3S2)cc1` (centres undefined), the inhibition is -3% (inactive). Take `COc1ccc(OCCCCN2CCC(C)CC2)cc1`: the inhibition is -6% (inactive). With `CC(C)Oc1ccc(C(CC(=O)N2CCOCC2)C(C)C)cc1` (centres undefined) the figure was 5.33% (inactive); with `CC(=O)Cn1cnc2c(cnn2-c2ccccc2)c1=O`, 34.2% (active); with `COCCCNC(=O)Cn1cc(C(=O)C2CC2)c2ccccc21`, -8.71% (inactive). For `CCOC(=O)[C@@H]1[C@H]2COc3cc(OC)ccc3[C@H]2N2C(=O)N(c3ccc(F)cc3)C(=O)[C@]12C` the value was -4.71% (inactive).

Broadly, the inhibition is the drop in the measured response relative to a control, in per cent.
